This is a sample that favours compounds with a hit; in the whole collection about 32% have one here.
CYP2C9 inh: blockers of cytochrome P450 2C9 activity – biochemical, luminescence, ADME assay, primary screen; P11712; CYP2C9 Supersomes, luciferin-H conversion; inhibition, % at 5 µM; actives 20% (n = 96,000); AID 777, 2007;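 active = blocking of liver enzyme CYP2C9 beyond about 50% at 5 µM, limit read from the data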
Target sequence (P11712 whole entry, looked up): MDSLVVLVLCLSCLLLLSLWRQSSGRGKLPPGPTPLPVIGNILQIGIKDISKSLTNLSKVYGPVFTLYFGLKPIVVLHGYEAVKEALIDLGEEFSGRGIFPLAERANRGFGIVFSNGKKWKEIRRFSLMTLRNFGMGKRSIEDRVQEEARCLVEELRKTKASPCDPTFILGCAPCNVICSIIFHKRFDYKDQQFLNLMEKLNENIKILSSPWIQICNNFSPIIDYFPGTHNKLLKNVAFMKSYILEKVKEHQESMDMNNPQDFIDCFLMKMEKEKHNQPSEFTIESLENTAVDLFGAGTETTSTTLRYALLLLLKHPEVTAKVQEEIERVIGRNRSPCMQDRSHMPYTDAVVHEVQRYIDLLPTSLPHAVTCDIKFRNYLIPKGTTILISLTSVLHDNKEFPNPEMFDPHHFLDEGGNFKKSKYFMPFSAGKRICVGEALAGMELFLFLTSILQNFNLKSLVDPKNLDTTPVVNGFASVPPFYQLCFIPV
PostGolgi yeast: phenotypic screen on post-Golgi transport, primary screen; AID 739, 2007; post-Golgi transport phenotypic cell assay; actives 0.9% (n = 98,000); inhibition, % at 10 µM;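 also: yeast cells grown in 1536-well plates; yeast grown about 18 h at 30C before absorbance read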
PostGolgi ctrl: growth inhibition of yeast control strain, primary screen, counter-screen for post-Golgi transport modulator project; efflux-deficient yeast background strain, growth absorbance A615, 16 h; inhibition, % at 10 µM; actives 5% (n = 98,000); AID 738, 2007
CYP2C19 inhib: blockers of cytochrome P450 2C19 activity – biochemical, luminescence, ADME assay, primary screen | CYP2C19 Supersomes, luciferin-H EGE luminescence, 30 min | P33261 | actives 21% (n = 96,000) | inhibition, % at 5 µM;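 active = CYP2C19 inhibition above a set limit at 5 µM in the primary screen, cut at about 50% in these data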;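 also: plate controls were negative control wells for no effect and 2.5 mM tranylcypromine positive control for full effect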
CYP2C9 activ: human CYP2C9 activators, primary screen, biochemical, luminescence. activation factor at 5 µM. Cytochrome P450 2C9 (Homo sapiens), P11712. AID 1024, 2008. actives 1.4% (n = 96,000). recombinant CYP2C9, luciferin-H conversion; active compounds read high; factor 1 = untreated enzyme, 0 = blocked;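 active = activation factor of 2 or more for CYP2C9 at a 5 µM dose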;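 also: 0 = sulfaphenazole-blocked wells and 1 = vehicle-only wells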
CYP2C19 activ: human CYP2C19 activators, primary screen, biochemical, luminescence; recombinant CYP2C19, luciferin-H EGE luminescence; active compounds read high; 0 = fully inhibited enzyme, 1 = untreated enzyme; activation factor at 5 µM; 96,000 tested, under 10 active; Cytochrome P450 2C19 (Homo sapiens), P33261;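 active = activation factor of at least 2 at 5 µM in the primary screen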;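 also: 0 = wells with 2.5 mM tranylcypromine and 1 = vehicle-only wells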
Numbers without * were called inactive; . = no result given. Rule as the data show it, unless noted: active = inhibition above about 30%; inactive = the rest.

SMILES | CYP2C9 inh | PostGolgi yeast | PostGolgi ctrl | CYP2C19 inhib | CYP2C9 activ | CYP2C19 activ
COc1ccc(S(=O)(=O)NCCc2ccccc2)cc1 | 22 | -4 | 4 | 95* | 0.8 | 0
CS(=O)(=O)N(CC(=O)Nc1ccc2c(c1)OCCO2)c1ccc2c(c1)OCO2 | 58* | -7 | 4 | 88* | 0.4 | 0.1
CCCCOC(=O)c1ccc(NC(=O)CSC2=Nc3ccccc3C3CC=NN23)cc1 (stereo unspecified) | 86* | 8 | 3 | 38 | 0.1 | 0.6
Cc1cc(C)c(C(=O)COc2cccnc2[N+](=O)[O-])cc1C | 17 | 10 | 3 | 63* | 0.8 | 0.4
Cc1nc2cc(F)ccc2n1C1CCN(S(=O)(=O)c2ccccc2)CC1 | 74* | 6 | 14 | 38 | 0.3 | 0.6
O=c1c2c(-c3ccco3)csc2nc(SCc2cn3cccnc3n2)n1-c1ccccc1 | 97* | -5 | 36* | 53* | 0 | 0.5
CCOC(=O)N1CCC(NC(=O)c2cccn3c(=O)c4cc(Br)ccc4nc23)CC1 | 86* | 11 | 16 | 64* | 0.1 | 0.4
CCC(C)Nc1nc(SC(C(C)=O)C(C)=O)nc(N(C)C)n1 (stereo unspecified) | 62* | 3 | 17 | 52* | 0.4 | 0.5
COc1ccc(NC(C)=O)cc1NC(=O)CN1CCN(CC(=O)Nc2ccc(Cl)cc2)CC1 | 25 | -1 | 12 | 67* | 0.8 | 0.3
Cc1cc(C)cc(Oc2ccccc2C=O)c1 | 10 | 8 | 13 | 18 | 0.9 | 0.8
O=C(CN(c1ccc(Cl)c(C(F)(F)F)c1)S(=O)(=O)c1ccccc1)N1CCOCC1 | -1 | -5 | 4 | 24 | 1 | 0.8
O=C(CCn1c(=O)oc2ccccc21)NCCCN1CCCC1=O | -13 | -13 | 29 | -6 | 1.1 | 1.1
CCCC(=O)Nc1ccc(-c2nc3cc(C)ccc3o2)cc1 | -1 | 2 | 30* | 14 | 1 | 0.9
CC(C)N(C#N)c1nc(N2CCOCC2)nc(N2CCOCC2)n1 | 45 | -5 | -2 | 19 | 0.5 | 0.8
CN(c1ccccc1C(=O)Nc1ccccc1C(=O)NCc1ccco1)S(C)(=O)=O | 47 | 1 | 0 | 29 | 0.5 | 0.7
O=C(CCCN1C(=O)c2ccccc2C1=O)Oc1ccc(F)cc1 | 6 | -6 | 38* | 65* | 0.9 | 0.3
CSCCC1NC(=O)N(CC(=O)Nc2cccc3ccccc23)C1=O (stereo unspecified) | -32 | -1 | 16 | 10 | 1.3 | 0.9
CCSc1nnc(Cc2cc(=O)[nH]c(=O)[nH]2)n1-c1cc(C)ccc1C | -9 | -6 | 30* | -15 | 1.1 | 1.1
CCC(=O)c1ccc(OCCn2cncn2)cc1 | 67* | -4 | 18 | 52* | 0.3 | 0.5
CCC(C)NCCCCOc1ccc(C)cc1[N+](=O)[O-] (stereo unspecified) | 2 | 5 | -2 | -8 | 1 | 1.1
COc1cc(NC(=O)CN2CCN(c3ccccc3F)CC2)cc(OC)c1 | 34 | 2 | 3 | 22 | 0.7 | 0.8
CCOc1ccccc1C1C2C(=O)N(c3ccccc3)C(=O)C2ON1c1ccccc1 (stereo unspecified) | 51* | 0 | 10 | 21 | 0.5 | 0.8
COC(=O)C1=C(N)c2c(F)cccc2C1(C#N)c1ccc(F)cc1 (stereo unspecified) | 37 | 3 | 24 | 66* | 0.6 | 0.3
CN(c1ccccc1)S(=O)(=O)c1ccc(NC(=S)Nc2ccccc2)cc1 | 60* | 0 | 12 | 17 | 0.4 | 0.8
CCn1c(SCC(=O)Nc2cc(F)ccc2C)nnc1-c1ccccc1O | 81* | -8 | 0 | 95* | 0.2 | 0.1
SMILES | CYP2C9 inh | PostGolgi yeast | PostGolgi ctrl | CYP2C19 inhib | CYP2C9 activ | CYP2C19 activ
COc1cc2c(cc1OC)C1=C(C#N)COCN1CC2 | 30 | 4 | 5 | 18 | 0.7 | 0.8
CCOC(=O)c1ccc(COC(=O)CNC(=O)CNC(=O)c2ccc(OC)cc2)o1 | 46 | -13 | 0 | 31 | 0.5 | 0.7
Cc1nn(C)c(C)c1S(=O)(=O)N(CC(=O)N1CCc2ccccc2C1)c1ccc(C(C)C)cc1 | 81* | 1 | 4 | 96* | 0.2 | 0
Cc1cccc(NC(=S)NNC(=S)NCc2ccccc2)c1 | 60* | -4 | 4 | 12 | 0.4 | 0.9
Cc1c(C(=O)N2CCCC2)sc(NC(=O)c2cccs2)c1C#N | 94* | -11 | -5 | 8 | 0.1 | 0.9
CCCC(=O)Nc1nc(-c2ccc3c(c2)OCCO3)cs1 | 86* | 16 | 2 | 13 | 0.1 | 0.9
Cc1cc(C(=O)CSc2nc(N)cc(=O)[nH]2)c(C)n1CCc1ccc(F)cc1 | 11 | 4 | 18 | 27 | 0.9 | 0.7
Cc1nn(C)cc1CNC(=O)c1cccc(Cl)c1 | 46 | -2 | 8 | 17 | 0.5 | 0.8
O=C(O)c1cnc(-c2ccccc2)nc1Sc1cccc(Cl)c1 | 40 | 7 | 18 | 6 | 0.6 | 0.9
Cc1c(N(C(=O)c2cc(=O)[nH]c3ccccc23)C(C)C)c(=O)n(-c2ccccc2)n1C | -3 | -2 | 5 | 13 | 1 | 0.9
COC(=O)CSc1ccc2nnc(-c3ccc(F)cc3)n2n1 | 50 | 16 | -2 | 4 | 0.5 | 1
O=C(COC(=O)C1COc2ccccc2O1)NC(=O)Nc1ccc2c(c1)OCCO2 (stereo unspecified) | 67* | 16 | 15 | 30 | 0.3 | 0.7
O=C(Nc1nccs1)c1ccc(NC(=O)c2ccco2)cc1 | 51* | -7 | -1 | 20 | 0.5 | 0.8
COCCOC(=O)C(C#N)c1nc2ccccc2nc1N1CCN(Cc2ccccc2)CC1 (stereo unspecified) | 91* | 11 | 4 | 80* | 0.1 | 0.2
Cc1ccccc1NC(=O)NCCCN1CCN(c2ccccc2)CC1 | 39 | -9 | 2 | 8 | 0.6 | 0.9
CCSc1nnc(NC(=O)c2cccnc2)s1 | 19 | -11 | 15 | -3 | 0.8 | 1
Nc1nc(SCc2c(F)cccc2Cl)[nH]c(=O)c1-c1ccccc1 | -1 | -1 | 2 | -1 | 1 | 1
O=C(COC(=O)Cc1ccc2c(c1)OCCO2)Nc1ccc(S(=O)(=O)N2CCCC2)cc1 | 25 | 2 | 4 | -17 | 0.8 | 1.2
Cc1oc(CC(C)C)cc1C(=O)Nc1ccc(C(=O)O)cc1 | 2 | 4 | 5 | -1 | 1 | 1
Fc1cccc(Cl)c1Cn1nnc(-c2ccc(N3CCOCC3)cc2)n1 | -6 | -1 | 13 | -4 | 1.1 | 1

Assay outcomes (PubChem BioAssay)
